# According to PubChem BioAssay AID1159580 (chemical genetic matrix, 2015):
# “And” between values parts separate entries of the source, which are not always exact repeats. Identical values can stand only once. The whole screen tested about 5,500 compounds, of which about 2,000 (36%) were called active. Not shown: some 18% with an inconclusive outcome. Some of the results follow. Unmarked numbers belong to inactive results. Cut-off read from the data, not from the text of the source: active = normalized growth mostly below about 0.91 (no sharp cut-off); inconclusive = no clear call, values can overlap the other calls; inactive = mostly above about 0.92.
# Test: chemical genetic growth profiling, strain panel (AID 1159580);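 note: tested at 20 µM; growth read once vehicle control cultures reached saturation at 30 °C; 1 = growth at the plate median or of vehicle wells; lower values mean less growth of the strain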
# Details: S. cerevisiae deletion strains, growth OD
compound,measurement,setting,value
Cc1cc(O)ccc1Cl,normalized growth,"locus YAL021C, strain ccr4, active compounds read low",1.11 [resistant] (active)
same,normalized growth,"locus YAL026C, strain drs2, active compounds read low",1.01
same,normalized growth,"locus YAL030W, strain snc1, active compounds read low",1.02
same,normalized growth,"locus YBL061C, strain skt5, active compounds read low",0.992
same,normalized growth,"locus YBR009C, strain hhf1, active compounds read low",0.999
same,normalized growth,"locus YBR021W, strain FUR4, active compounds read low",1.02
same,normalized growth,"locus YBR023C, strain chs3, active compounds read low",1.01
same,normalized growth,"locus YBR171W, strain sec66, active compounds read low",0.997
same,normalized growth,"locus YBR229C, strain ROT2, active compounds read low",1
same,normalized growth,"locus YBR231C, strain swc5, active compounds read low",0.993
same,normalized growth,"locus YBR279W, strain paf1, active compounds read low",1.02
same,normalized growth,"locus YCL011C, strain gbp2, active compounds read low",1.01
same,normalized growth,"locus YCL016C, strain dcc1, active compounds read low",1.01
same,normalized growth,"locus YCL029C, strain bik1, active compounds read low",0.983
same,normalized growth,"locus YCL069W, strain vba3, active compounds read low",1.02
same,normalized growth,"locus YCR088W, strain abp1, active compounds read low",1.01
same,normalized growth,"locus YDL005C, strain med2, active compounds read low",1.02
same,normalized growth,"locus YDL035C, strain GPR1, active compounds read low",0.955
same,normalized growth,"locus YDL040C, strain nat1, active compounds read low",1
same,normalized growth,"locus YDL074C, strain BRE1, active compounds read low",0.987
same,normalized growth,"locus YDL101C, strain DUN1, active compounds read low",1.03
same,normalized growth,"locus YDL185W, strain tfp1, active compounds read low",0.986
same,normalized growth,"locus YDL192W, strain arf1, active compounds read low",1
same,normalized growth,"locus YDR001C, strain nth1, active compounds read low",1.01
same,normalized growth,"locus YDR069C, strain doa4, active compounds read low",1.03
same,normalized growth,"locus YDR101C, strain arx1, active compounds read low",0.992
same,normalized growth,"locus YDR137W, strain rgp1, active compounds read low",0.816 (active)
same,normalized growth,"locus YDR159W, strain sac3, active compounds read low",0.784 (active)
same,normalized growth,"locus YDR162C, strain NBP2, active compounds read low",0.986
same,normalized growth,"locus YDR195W, strain ref2",1.2 [resistant] (active)
same,normalized growth,"locus YDR297W, strain sur2, active compounds read low",1.03
same,normalized growth,"locus YDR318W, strain mcm21, active compounds read low",0.993
same,normalized growth,"locus YDR334W, strain swr1, active compounds read low",1.02
same,normalized growth,"locus YDR335W, strain msn5, active compounds read low",1
same,normalized growth,"locus YDR388W, active compounds read low",1
same,normalized growth,"locus YDR392W, strain spt3, active compounds read low",0.944
same,normalized growth,"locus YDR502C, strain sam2, active compounds read low",0.974
same,normalized growth,"locus YEL003W, strain gim4, active compounds read low",1.01
same,normalized growth,"locus YEL037C, strain rad23, active compounds read low",1.01
same,normalized growth,"locus YEL061C, strain CIN8 (second series), active compounds read low",1.01
same,normalized growth,"locus YEL061C, strain CIN8, active compounds read low",0.999
same,normalized growth,"locus YER015W, strain faa2, active compounds read low",0.993
same,normalized growth,"locus YER016W, strain bim1, active compounds read low",0.994
same,normalized growth,"locus YER110C, active compounds read low",1.01
same,normalized growth,"locus YER111C, strain swi4, active compounds read low",1.01
same,normalized growth,"locus YER155C, strain BEM2 (second series), active compounds read low",0.991
same,normalized growth,"locus YER155C, strain BEM2, active compounds read low",1
same,normalized growth,"locus YER167W, strain BCK2, active compounds read low",0.997
same,normalized growth,"locus YFR010W, strain ubp6, active compounds read low",1
same,normalized growth,"locus YGL078C, strain dbp3, active compounds read low",0.981
same,normalized growth,"locus YGL086W, strain mad1, active compounds read low",0.968
same,normalized growth,"locus YGL167C, strain pmr1, active compounds read low",1.02
same,normalized growth,"locus YGL173C, strain kem1, active compounds read low",0.948
same,normalized growth,"locus YGL227W, strain vid30, active compounds read low",1
same,normalized growth,"locus YGL240W, strain doc1, active compounds read low",0.999
same,normalized growth,"locus YGL248W, strain PDE1, active compounds read low",1.02
same,normalized growth,"locus YGL253W, strain hxk2, active compounds read low",1.01
same,normalized growth,"locus YGR135W, strain pre9, active compounds read low",1.02
same,normalized growth,"locus YGR252W, strain gcn5, active compounds read low",0.936
same,normalized growth,"locus YHR013C, strain ard1, active compounds read low",1.13
same,normalized growth,"locus YHR027C, strain rpn1, active compounds read low",0.991
same,normalized growth,"locus YHR030C, strain SLT2, active compounds read low",0.999 and 0.932
same,normalized growth,"locus YHR079C, strain IRE1 (second series), active compounds read low",1.01
same,normalized growth,"locus YHR079C, strain IRE1, active compounds read low",0.954
same,normalized growth,"locus YHR094C, strain hxt1, active compounds read low",1.01
same,normalized growth,"locus YHR129C, strain ARP1, active compounds read low",1.01
same,normalized growth,"locus YHR142W, strain chs7, active compounds read low",0.981
same,normalized growth,"locus YHR200W, strain rpn10, active compounds read low",1
same,normalized growth,"locus YIL066C, strain RNR3, active compounds read low",1
same,normalized growth,"locus YIL073C, strain SPO22, active compounds read low",1.04
same,normalized growth,"locus YIL125W, strain kgd1, active compounds read low",1.01
same,normalized growth,"locus YIR030C, strain dcg1, active compounds read low",1
same,normalized growth,"locus YJL092W, strain hpr5, active compounds read low",0.989
same,normalized growth,"locus YJL095W, strain BCK1 (second series), active compounds read low",1.01
same,normalized growth,"locus YJL095W, strain BCK1, active compounds read low",1.02 and 0.938
same,normalized growth,"locus YJL115W, strain asf1, active compounds read low",1.02
same,normalized growth,"locus YJL129C, strain trk1, active compounds read low",1
same,normalized growth,"locus YJL134W, strain LCB3, active compounds read low",1.01
same,normalized growth,"locus YJL154C, strain vps35, active compounds read low",1.01
same,normalized growth,"locus YJL164C, strain tpk1, active compounds read low",1.02
same,normalized growth,"locus YJL166W, strain qcr8, active compounds read low",1
same,normalized growth,"locus YJL168C, strain set2, active compounds read low",1.01
same,normalized growth,"locus YJL187C, strain SWE1 (second series), active compounds read low",1.02
same,normalized growth,"locus YJR043C, strain POL32, active compounds read low",0.991
same,normalized growth,"locus YJR066W, strain TOR1, active compounds read low",0.942
